The text below walks through data of PubChem BioAssay (NCI).

Where “and” joins values, the source holds several entries; their conditions need not be identical. Equal values may be shown once. This is part of a sample that, as a whole, favours compounds with a hit. Of some 83,000 tested, about 20% had one in any assay.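 Negative percent growth values reflect cell death: -40 means 40% of the cells present at the start died, and -100 means all died.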 Calls of active or inactive are those of the source. How the source made its calls: active means growth percent below 10; inactive means the rest.

This experiment concerns MDA-MB-468 breast. In words: NCI-60 one-dose screen, 48 h (100 = growth as untreated, 0 = no growth, -100 = all killed). Particulars: 10 µM unless noted.
For the molecule `Nc1ccc(P(=O)(O)O)cc1`, the growth is 104% (inactive) and 92.6% (inactive).

Take `CCN1C(=O)NC(=O)C(C)(N2C(=O)c3c(F)c(F)c(F)c(F)c3C2=O)C1=O` (centres undefined): the growth was -6.73% (active).

As to `COc1ccc(/C=C\c2cc(OC)c(OC)c(OC)c2)cc1NC(=O)/C=C/c1ccc(OC)c(OC)c1`, the growth was 1.52% (active).

Regarding `O=C1OCC2=C1C(c1ccccc1)c1cc3c(cc1N2)OCO3` (centres undefined), the growth is -9.05% (active).

For the molecule `O=NN(c1ccccc1)c1ccccc1`, the growth was 95% (inactive).

Consider `COC(=O)[C@H](C[C@H](Cc1ccccc1)NC(=O)c1csc([C@@H](C[C@H](C(C)C)N(C)C(=O)[C@@H](NC(=O)[C@H]2CCCCN2C)C(C)C)OC(C)=O)n1)NC(=O)OCc1ccccc1`, for which the growth was 0.51% [8.5 µM] (active).

On to `O=C([O][Hg][CH2]C1OCCOC1[CH2][Hg][O]C(=O)c1ccccc1)c1ccccc1` (centres undefined), for which the growth was -81.5% (active).

With `C[C@@H]1CCC/C=C/[C@H]2C[C@@H](O)C[C@@H]2[C@@H](O)/C=C/C(=O)O1`, the growth was -21.4% (active).

With `C/C(Cc1ccc(Cl)cc1)=C(\c1ccc(OCCN2CCOCC2)cc1)c1ccc(OC(=O)Cc2ccccc2)cc1`, the growth is 88.7% (inactive).

In the case of `Fc1ccc(C2=NN(c3ccccc3)C(c3sc(N(CCCl)CCCl)nc3Cl)C2)cc1` (centres undefined), the growth is 81.4% (inactive).

`[Br][Pb]([c]1ccccc1)([c]1ccccc1)[c]1ccccc1`: the growth is -88.2% (active).

For the molecule `O=C(N/N=C/c1ccc(N(CCCl)CCCl)cc1)c1cccc2ccccc12`, the growth was 56.2% (inactive).

On to `CCCCn1cc(C(=O)/C(C#N)=C/c2cc3ccccc3nc2Cl)c2cc(OC)ccc21`, for which the growth is 104% (inactive).

Take `Cc1ccc(C(=O)OC(C(=O)O)C(OC(=O)c2ccc(C)cc2)C(=O)O)cc1` (centres undefined) (tested in a mixture with another compound): the growth was -12.2% (active).

In the case of `C=CCc1cc2c(cc1OCC)OCO2`, the growth is 101% (inactive).

Take `COC(=O)[C@@H](C)C[C@H](Cc1cn(C)c2ccccc12)NC(=O)c1csc([C@@H](C[C@H](C(C)C)N(C)C(=O)[C@@H](NC(=O)[C@H]2CCCCN2C)C(C)C)OC(C)=O)n1`: the growth was 28.6% (inactive).

On to `N/C(=N/N=C/c1ccncc1)N[N+](=O)[O-]`, for which the growth is 110% (inactive).

Turning to `C/C(=C\c1ccn(-c2ccc(N)c(C(F)(F)F)c2)n1)[C@@H]1C[C@@H]2O[C@]2(C)CCC[C@H](C)[C@H](O)[C@@H](C)C(=O)C(C)(C)[C@@H](O)CC(=O)O1`, the growth is 4.12% (active).

`C=CC1=C[C@@H]2[C@@H]3O[C@]4(CC[C@H](O4)[C@@H](C)C[C@@H](O)C3=O)C[C@H](O)C3=NCC[C@@]32CC1`: the growth was -56% (active).

On to `Cc1cc(C)nc(C)c1.[Cl][Hg][Cl]`, for which the growth was 113% (inactive).

For `C[C@]12CCC(=O)CC1CC[C@@H]1C2CC[C@@]2(C)C1CC[C@@H]2OC(=O)CC[Se][Se]CCC(=O)O[C@H]1CCC2[C@@H]3CCC4CC(=O)CC[C@]4(C)C3CC[C@@]21C` (some centres undefined), the growth was 77.5% (inactive).

For `Oc1ccccc1C=NCCN=Cc1ccccc1O`, the growth is 107% (inactive).

Regarding `CNC(=O)Oc1cccc(C(F)(F)F)c1`, the growth was 110% (inactive).

Consider `O=C(O)C(O)C(O)C1[O][Sb]([c]2ccc([N+](=O)[O-])cc2)[O]C1CO` (centres undefined), for which the growth was 98.2% (inactive).

For `CC(=O)/C=C/c1ccc2c(c1)OCO2`, the growth is 96.6% (inactive).

`C/C(=C\C(=O)O[C@H]1[C@@H]2[C@H](C)CC[C@H]2[C@]2(C)O[C@@]1(C1CCCCC1)C[C@H]2OC(=O)CO)c1ccccc1`: the growth is 28% (inactive).

`CC(=O)O[C@@H]1[C@@H]2O[C@H]2[C@@](C)(O)C(=O)[C@@H](C)C/C=C/[C@H]2[C@@H]3O[C@]3(C)[C@@H](C)C3[C@H](Cc4ccccc4)NC(=O)[C@@]312` (some centres undefined): the growth was 56.8% (inactive).

For `O=C1c2ccccc2C(=O)C(Cl)C1Cl` (centres undefined), the growth was -89.9% (active).

As to `COC(=O)[C@H]1[C@@H](O)[C@@]2(O)c3c(OC)cc(OC)cc3O[C@@]2(c2ccc(OC)cc2)[C@@H]1c1ccccc1`, the growth was -16.5% (active).

With `CC[C@H](C)[C@H](NC(=O)C12C3C4C1C1C2C3C41NC(C)=O)C(=O)N(C)[C@H](C[C@@H](OC(C)=O)c1nc(C(=O)N[C@@H](Cc2ccccc2)C[C@H](C)C(=O)OC)cs1)C(C)C` (some centres undefined), the growth was 11.5% (inactive).

As to `CC(=O)O[C@H]1CCC2C3CCC4=C/C(=N/O)CCC4(C)C3CCC21C` (some centres undefined), the growth was 97.7% (inactive).

For `CCCCCCCCC(CO)NCCc1ccccc1` (centres undefined), the growth is 100% (inactive).

With `Nc1cccnc1`, the growth is 130% (inactive).

On to `CCCCCN(CCCCC)CC(O)c1ccc(C)c(Cl)c1` (centres undefined), for which the growth was 99.9% (inactive).

Regarding `O=S(=O)(Cl)c1ccccc1` (tested in a mixture with another compound), the growth is 98.6% (inactive).

As for `CNC(=O)Oc1ccc(C(C)(C)C)cc1OC(=O)NC`, the growth is 88.4% (inactive).

Consider `Cc1ccccc1-n1c(/C=C\c2ccccn2)nc2ccccc2c1=O`, for which the growth was 3.39% (active).

Turning to `CN(CCF)/N=N/c1nc[nH]c1C(N)=O`, the growth was 26.7% (inactive).

Consider `NS(=O)(=O)c1nc[nH]c1[N+](=O)[O-]`, for which the growth is 103% (inactive).
